Laboratory results taken from PubChem BioAssay (EPA / NIEHS).
Inconclusive results are not listed. Calls of active or inactive are those of the source. Rule for the calls, unless noted: active = hit-call score of the fitted dose curve at least 0.9, where 1 is the maximum; inactive = score below 0.9.

Key:
[1] = target: Paired box protein Pax-6 (Homo sapiens) (UniProt P26367); assay: ATG_Pax6_CIS: Attagene CIS-FACTORIAL HepG2 Assay for human Paired Box 6 (PAX6) (AID 2282956); conditions: HepG2 CIS-FACTORIAL PAX6 reporter transcription, RNA readout; actives raise or lower the signal
How it was run: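 HepG2 cells transiently transfected with cis-promoter-driven multiplexed reporter units sensing endogenous transcription factor activity; 24 h chemical exposure. Reporter mRNA quantified by RT-PCR, 6-FAM labelling, HpaI digestion and capillary electrophoresis; bidirectional fit versus DMSO baseline.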

[2] = ATG_PXRE_CIS: Attagene CIS-FACTORIAL HepG2 Assay for human Pregnane X Receptor Element (PXRE) (AID 2282957); conditions: HepG2 Attagene CIS-FACTORIAL PXRE reporter, mRNA; actives raise or lower the signal
How it was run: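 HepG2 cells transiently transfected with cis-regulated multiple reporter transcription units; endogenous factor activity measured as reporter mRNA 24 h after dosing. RT-PCR, fluorescent primer extension, HpaI digestion, capillary electrophoresis; bidirectional fit versus DMSO baseline.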

[3] = ATG_PPRE_CIS: Attagene CIS-FACTORIAL HepG2 Assay for human Peroxisome Proliferator-activated Response Element (PPRE) (AID 2282958); conditions: HepG2 PPRE cis-element reporter, Attagene transcription factor profiling; actives raise or lower the signal
How it was run: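 Multiplexed reporter transcription units under cis-regulatory promoters were transfected into HepG2 cells to capture endogenous factor activity. A 24 h incubation preceded RNA isolation and fluorescent RT-PCR fragment analysis.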

[4] = ATG_RORE_CIS: Attagene CIS-FACTORIAL HepG2 Assay for human RAR-related Orphan Receptor Element (RORE) (AID 2282959); conditions: HepG2 Attagene cis-factorial RORE reporter, mRNA; actives raise or lower the signal
How it was run: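 Fluorescence intensity of reporter-specific cDNA fragments, separated by capillary electrophoresis, gives the signal. Source: HepG2 liver cells transiently transfected with cis-element reporters and exposed 24 h; DMSO-normalized bidirectional fit.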

[5] = ATG_Sox_CIS: Attagene CIS-FACTORIAL HepG2 Assay for human SRY-box transcription factor (SOX) (AID 2282960); conditions: HepG2 Attagene cis-factorial SOX reporter, mRNA; actives raise or lower the signal
How it was run: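 After 24 h of chemical treatment, transfected HepG2 reporter cells are lysed for total RNA. Transcript levels come from RT-PCR with labelled primer extension and capillary electrophoresis, analysed bidirectionally versus DMSO.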

[6] = target: Transcription factor Sp1 (Homo sapiens) (UniProt P08047); assay: ATG_Sp1_CIS: Attagene CIS-FACTORIAL HepG2 Assay for human Specificity Protein 1 (Sp1) (AID 2282961); conditions: HepG2 Sp1 cis-reporter transcription, actives raise or lower the signal
How it was run: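 Sp1-driven reporter mRNA, read as capillary electrophoresis fluorescence after RT-PCR, in transiently transfected HepG2 cells dosed for 24 h; signal change in either direction relative to DMSO.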

[7] = ATG_SREBP_CIS: Attagene CIS-FACTORIAL HepG2 Assay for human Sterol Regulatory Element Binding (SREBP) (AID 2282962); conditions: HepG2 Attagene cis-factorial SREBP reporter, mRNA; actives raise or lower the signal
How it was run: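 HepG2 cells transiently transfected with multiplexed cis-promoter reporter units sensing endogenous transcription factors; reporter mRNA measured 24 h after dosing by RT-PCR, 6-FAM labeling, HpaI digestion and capillary electrophoresis. Bidirectional fit versus DMSO.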

[8] = target: Signal transducer and activator of transcription 3 (Homo sapiens) (UniProt P40763); assay: ATG_STAT3_CIS: Attagene CIS-FACTORIAL HepG2 Assay for human Signal Transducer and Activator of Transcription 3 (STAT3) (AID 2282963); conditions: HepG2, Attagene cis-factorial STAT3 reporter transcription; actives raise or lower the signal
How it was run: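 HepG2 cells transiently transfected with cis-element-driven multiple reporter transcription units; after 24 h chemical exposure, reporter mRNA measured by RT-PCR, 6-FAM primer-extension labelling, HpaI digestion and capillary electrophoresis. Bidirectional fitting versus DMSO baseline.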

[9] = ATG_TA_CIS: Attagene CIS-FACTORIAL HepG2 Assay for human TA Basal Promoter (AID 2282964); conditions: HepG2 Attagene CIS-factorial TA basal promoter reporter; actives raise or lower the signal
How it was run: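 Transient MRTU transfection of HepG2 preceded 24 h compound exposure. Reporter mRNA levels were then read by RT-PCR with capillary electrophoresis, and this background-control endpoint was fitted bidirectionally to DMSO.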

[10] = ATG_TCF_b_cat_CIS: Attagene CIS-FACTORIAL HepG2 Assay for human T-Cell-Factor with beta-catenin (TCF/b-cat) (AID 2282965); conditions: HepG2 TCF/beta-catenin cis-reporter transcription, actives raise or lower the signal
How it was run: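 Using capillary electrophoresis as the read-out, labelled reporter cDNA fragments from transiently transfected HepG2 were sized and quantified. Exposure lasted 24 hours; activity in either direction was referenced to DMSO.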

[11] = ATG_TAL_CIS: Attagene CIS-FACTORIAL HepG2 Assay for human TAL Basal Promoter (AID 2282966); conditions: HepG2 Attagene cis-factorial TAL promoter reporter; actives raise or lower the signal;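 note: background control endpoint measuring basal TAL promoter reporter mRNA not a specific factor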
How it was run: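 HepG2 cells were transiently transfected with promoter-driven multiplexed reporter units and dosed for 24 h. Reporter mRNA was measured by RT-PCR with capillary electrophoresis fluorescence; bidirectional fits used DMSO as baseline, serving as a background control.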

[12] = ATG_TGFb_CIS: Attagene CIS-FACTORIAL HepG2 Assay for human Transforming Growth Factor (TGF) (AID 2282967); conditions: HepG2 Attagene CIS TGFb reporter, mRNA transcription; actives raise or lower the signal
How it was run: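 After a 24-hour incubation with compound, transfected HepG2 cells were lysed for RNA; reporter cDNA was amplified, fluorescently end-labeled and separated by CE. DMSO served as baseline for bidirectional fits.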

[13] = ATG_VDRE_CIS: Attagene CIS-FACTORIAL HepG2 Assay for human Vitamin D Receptor Element (VDRE) (AID 2282968); conditions: HepG2 VDRE cis-reporter transcription, actives raise or lower the signal
How it was run: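 HepG2 cells transiently transfected with cis-element reporter units, dosed 24 h; reporter mRNA measured by RT-PCR, 6-FAM labeling, HpaI digestion and capillary electrophoresis. Activity fitted bidirectionally against DMSO baseline.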

[14] = target: X-box-binding protein 1 (Homo sapiens) (UniProt P17861); assay: ATG_Xbp1_CIS: Attagene CIS-FACTORIAL HepG2 Assay for human X-box Binding Protein 1 (XBP1) (AID 2282972); conditions: HepG2 XBP1 cis-element reporter, Attagene multiplex; actives raise or lower the signal
How it was run: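 HepG2 cells transiently transfected with multiple cis-element reporter units report endogenous TF activity; 24 h exposure, then reporter mRNA measured by RT-PCR, 6-FAM labelling, HpaI digestion and capillary electrophoresis. Bidirectional fitting versus DMSO.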

[15] = target: Nuclear receptor subfamily 1 group I member 3 (Homo sapiens) (UniProt Q14994); assay: ATG_CAR_TRANS: Attagene TRANS-FACTORIAL HepG2 Assay for human Constitutive Androstane Receptor (CAR) (AID 2282969; active = hit-call score of the fitted dose curve at least 0.9, where 1 is the maximum;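 note: activators raise reporter mRNA above DMSO so AC50 marks induction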); conditions: HepG2 Attagene TRANS-FACTORIAL CAR reporter
How it was run: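 HepG2 cells transiently transfected with multiplexed GAL4-UAS reporter units expressing chimeric NR-Gal4 proteins; compound exposure 24 h. Reporter mRNA measured by RT-PCR, 6-FAM labelling, HpaI digestion and capillary electrophoresis; gain-of-signal fitted against DMSO baseline.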

[16] = ATG_M_19_TRANS: Attagene TRANS-FACTORIAL HepG2 Assay for M19 Transcription Factor (Internal Marker) (AID 2282974; active = hit-call score of the fitted dose curve at least 0.9, where 1 is the maximum); conditions: HepG2 Attagene TRANS-FACTORIAL M19 internal marker reporter
How it was run: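 Measured here: internal-marker reporter transcript from HepG2 cells transfected with MRTUs, harvested at 24 h. cDNA PCR products were 6-FAM labelled by primer extension, cut with HpaI for 2 h at 37 C, and resolved by CE.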

[17] = target: Estrogen receptor (Homo sapiens) (UniProt P03372); assay: ATG_ERa_TRANS: Attagene TRANS-FACTORIAL HepG2 Assay for human Estrogen Receptor alpha (ERa) (AID 2282970; active = hit-call score of the fitted dose curve at least 0.9, where 1 is the maximum); conditions: HepG2 Attagene TRANS ERa GAL4 reporter, mRNA
How it was run: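 HepG2 cells transiently transfected with multiplexed GAL4-UAS reporter units; ERa activity read via exogenous chimeric NR-Gal4 protein. After 24 hour compound exposure, reporter mRNA measured by RT-PCR with 6-FAM labelling and capillary electrophoresis; gain-of-signal fitted relative to DMSO.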

[18] = target: Steroid hormone receptor ERR1 (Homo sapiens) (UniProt P11474); assay: ATG_ERRa_TRANS: Attagene TRANS-FACTORIAL HepG2 Assay for human Estrogen-Related Receptor alpha (ERRa) (AID 2282971; active = hit-call score of the fitted dose curve at least 0.9, where 1 is the maximum); conditions: HepG2 Attagene TRANS reporter, ERRa transactivation
How it was run: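 HepG2 cells transiently transfected with multiplexed GAL4-UAS reporter units reading chimeric ERRa-Gal4 activity; 24 h compound exposure. Reporter mRNA measured by RT-PCR, 6-FAM labelling, HpaI digest and capillary electrophoresis; gain of signal fitted versus DMSO baseline.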

[19] = ATG_GAL4_TRANS: Attagene TRANS-FACTORIAL HepG2 Assay for GAL4 (Internal Marker) (AID 2282976; active = hit-call score of the fitted dose curve at least 0.9, where 1 is the maximum); conditions: HepG2 Attagene TRANS GAL4 internal marker reporter
How it was run: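 HepG2 cells transiently transfected with multiplexed GAL4-UAS reporter constructs were dosed for 24 h. Reporter mRNA was measured by RT-PCR, 6-FAM primer extension, HpaI digestion and capillary electrophoresis, and gain of signal was fitted relative to DMSO.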

[20] = target: Estrogen-related receptor gamma (Homo sapiens) (UniProt P62508); assay: ATG_ERRg_TRANS: Attagene TRANS-FACTORIAL HepG2 Assay for human Estrogen-Related Receptor gamma (ERRg) (AID 2282977; active = hit-call score of the fitted dose curve at least 0.9, where 1 is the maximum;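 note: hits increase reporter signal over DMSO so potencies reflect activators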); conditions: HepG2 Attagene TRANS reporter, ERRg transactivation
How it was run: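 HepG2 cells transiently transfected with multiplexed GAL4-UAS reporter units and chimeric NR-Gal4 constructs were exposed to test chemicals for 24 h. Reporter mRNA was measured by RT-PCR, 6-FAM primer extension, HpaI digestion and capillary electrophoresis; gain-of-signal versus DMSO.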

Measured: AC50

Sequence of X-box-binding protein 1 (Homo sapiens) (P17861 whole entry, looked up): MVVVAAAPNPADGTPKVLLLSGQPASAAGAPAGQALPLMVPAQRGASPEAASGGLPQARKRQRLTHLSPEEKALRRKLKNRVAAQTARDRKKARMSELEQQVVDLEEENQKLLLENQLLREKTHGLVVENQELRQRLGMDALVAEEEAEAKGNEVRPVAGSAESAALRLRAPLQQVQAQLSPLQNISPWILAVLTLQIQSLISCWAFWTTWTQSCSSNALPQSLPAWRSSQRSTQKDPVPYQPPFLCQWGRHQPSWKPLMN
Sequence of Paired box protein Pax-6 (Homo sapiens) (P26367 whole entry, looked up): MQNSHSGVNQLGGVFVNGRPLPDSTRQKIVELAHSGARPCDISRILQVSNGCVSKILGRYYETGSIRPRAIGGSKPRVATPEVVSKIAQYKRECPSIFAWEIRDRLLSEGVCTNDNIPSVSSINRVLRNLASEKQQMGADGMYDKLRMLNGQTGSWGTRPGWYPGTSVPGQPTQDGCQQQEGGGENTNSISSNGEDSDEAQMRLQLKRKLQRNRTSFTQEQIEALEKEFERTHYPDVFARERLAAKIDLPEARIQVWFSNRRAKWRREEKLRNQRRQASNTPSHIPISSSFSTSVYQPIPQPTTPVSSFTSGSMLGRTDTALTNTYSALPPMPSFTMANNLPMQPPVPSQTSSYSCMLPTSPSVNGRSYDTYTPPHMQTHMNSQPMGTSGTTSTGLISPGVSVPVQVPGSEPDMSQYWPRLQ
Sequence of Transcription factor Sp1 (Homo sapiens) (P08047 whole entry, looked up): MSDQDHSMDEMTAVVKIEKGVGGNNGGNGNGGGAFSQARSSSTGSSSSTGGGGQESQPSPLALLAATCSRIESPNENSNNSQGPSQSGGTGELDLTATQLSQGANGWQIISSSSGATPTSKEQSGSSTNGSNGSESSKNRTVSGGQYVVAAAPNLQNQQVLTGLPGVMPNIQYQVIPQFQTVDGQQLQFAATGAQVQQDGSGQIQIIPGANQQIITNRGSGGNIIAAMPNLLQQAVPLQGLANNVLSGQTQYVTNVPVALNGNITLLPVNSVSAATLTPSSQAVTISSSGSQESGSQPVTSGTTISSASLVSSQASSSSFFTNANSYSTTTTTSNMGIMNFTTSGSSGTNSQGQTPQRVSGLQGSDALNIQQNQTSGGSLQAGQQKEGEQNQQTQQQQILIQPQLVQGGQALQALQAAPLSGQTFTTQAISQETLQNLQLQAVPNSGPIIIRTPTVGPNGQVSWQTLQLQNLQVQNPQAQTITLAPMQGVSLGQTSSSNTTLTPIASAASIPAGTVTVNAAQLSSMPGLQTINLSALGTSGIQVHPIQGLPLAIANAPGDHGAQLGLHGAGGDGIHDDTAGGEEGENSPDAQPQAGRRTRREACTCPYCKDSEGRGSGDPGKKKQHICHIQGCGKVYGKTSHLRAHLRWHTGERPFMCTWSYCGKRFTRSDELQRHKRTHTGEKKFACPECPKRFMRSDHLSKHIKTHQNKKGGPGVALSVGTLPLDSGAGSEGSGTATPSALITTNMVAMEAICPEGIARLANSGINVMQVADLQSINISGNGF
Sequence of Nuclear receptor subfamily 1 group I member 3 (Homo sapiens) (Q14994 whole entry, looked up, the tested form may be a part): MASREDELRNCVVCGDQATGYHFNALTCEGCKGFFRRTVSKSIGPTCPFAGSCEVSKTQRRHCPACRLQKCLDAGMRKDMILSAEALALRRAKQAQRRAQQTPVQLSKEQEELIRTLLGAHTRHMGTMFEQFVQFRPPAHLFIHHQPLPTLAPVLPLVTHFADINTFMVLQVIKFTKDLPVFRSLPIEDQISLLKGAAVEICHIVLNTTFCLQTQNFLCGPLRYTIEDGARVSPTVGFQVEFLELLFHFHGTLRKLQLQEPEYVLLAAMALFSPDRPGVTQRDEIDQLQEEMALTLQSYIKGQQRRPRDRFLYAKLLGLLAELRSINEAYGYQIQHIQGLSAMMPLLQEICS
Sequence of Signal transducer and activator of transcription 3 (Homo sapiens) (P40763 whole entry, looked up): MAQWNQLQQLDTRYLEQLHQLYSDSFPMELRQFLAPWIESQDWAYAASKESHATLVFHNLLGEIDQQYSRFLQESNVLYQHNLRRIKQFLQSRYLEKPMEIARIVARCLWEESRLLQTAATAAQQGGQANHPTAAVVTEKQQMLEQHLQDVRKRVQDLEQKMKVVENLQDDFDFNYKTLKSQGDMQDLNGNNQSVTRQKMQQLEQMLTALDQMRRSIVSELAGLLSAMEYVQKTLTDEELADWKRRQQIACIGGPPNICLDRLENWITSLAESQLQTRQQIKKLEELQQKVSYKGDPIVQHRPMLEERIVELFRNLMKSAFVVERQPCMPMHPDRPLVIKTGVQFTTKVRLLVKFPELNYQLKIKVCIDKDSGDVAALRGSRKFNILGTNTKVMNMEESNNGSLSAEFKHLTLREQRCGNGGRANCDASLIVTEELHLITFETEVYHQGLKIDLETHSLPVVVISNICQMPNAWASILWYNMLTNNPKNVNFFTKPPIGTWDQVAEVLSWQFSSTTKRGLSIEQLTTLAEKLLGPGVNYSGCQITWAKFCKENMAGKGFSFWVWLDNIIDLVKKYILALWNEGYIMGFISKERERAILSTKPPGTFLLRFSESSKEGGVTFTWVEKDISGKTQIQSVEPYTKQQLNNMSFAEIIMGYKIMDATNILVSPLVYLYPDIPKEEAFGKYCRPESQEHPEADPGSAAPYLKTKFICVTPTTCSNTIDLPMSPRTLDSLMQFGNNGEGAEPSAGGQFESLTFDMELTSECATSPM
Sequence of Estrogen receptor (Homo sapiens) (P03372 whole entry, looked up, the tested form may be a part): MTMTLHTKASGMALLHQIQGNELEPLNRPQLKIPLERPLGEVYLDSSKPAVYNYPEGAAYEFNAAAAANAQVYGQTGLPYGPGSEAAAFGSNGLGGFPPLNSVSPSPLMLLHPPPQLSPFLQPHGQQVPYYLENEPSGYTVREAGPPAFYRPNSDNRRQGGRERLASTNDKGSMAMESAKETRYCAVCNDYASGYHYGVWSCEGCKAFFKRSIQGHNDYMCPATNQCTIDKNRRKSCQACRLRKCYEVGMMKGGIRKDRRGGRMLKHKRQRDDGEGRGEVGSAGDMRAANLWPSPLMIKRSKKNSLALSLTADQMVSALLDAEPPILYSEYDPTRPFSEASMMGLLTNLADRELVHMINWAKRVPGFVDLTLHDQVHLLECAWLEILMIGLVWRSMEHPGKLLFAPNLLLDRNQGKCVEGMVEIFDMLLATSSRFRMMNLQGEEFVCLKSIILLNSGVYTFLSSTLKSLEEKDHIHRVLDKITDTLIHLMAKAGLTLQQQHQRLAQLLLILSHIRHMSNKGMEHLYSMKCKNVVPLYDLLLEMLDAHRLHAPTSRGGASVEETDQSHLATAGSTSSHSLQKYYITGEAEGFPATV
Sequence of Steroid hormone receptor ERR1 (Homo sapiens) (P11474 whole entry, looked up, the tested form may be a part): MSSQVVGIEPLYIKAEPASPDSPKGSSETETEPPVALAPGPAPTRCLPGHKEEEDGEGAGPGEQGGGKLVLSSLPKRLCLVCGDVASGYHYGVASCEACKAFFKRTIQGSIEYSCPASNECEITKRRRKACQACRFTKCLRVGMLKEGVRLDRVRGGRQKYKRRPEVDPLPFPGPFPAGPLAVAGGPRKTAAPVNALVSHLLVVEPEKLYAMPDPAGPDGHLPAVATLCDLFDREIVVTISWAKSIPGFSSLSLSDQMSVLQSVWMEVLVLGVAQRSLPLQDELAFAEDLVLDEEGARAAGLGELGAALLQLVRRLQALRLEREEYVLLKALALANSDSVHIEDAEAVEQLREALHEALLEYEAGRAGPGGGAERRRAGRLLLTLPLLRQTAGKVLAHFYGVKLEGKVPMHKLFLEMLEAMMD
Sequence of Estrogen-related receptor gamma (Homo sapiens) (P62508 whole entry, looked up, the tested form may be a part): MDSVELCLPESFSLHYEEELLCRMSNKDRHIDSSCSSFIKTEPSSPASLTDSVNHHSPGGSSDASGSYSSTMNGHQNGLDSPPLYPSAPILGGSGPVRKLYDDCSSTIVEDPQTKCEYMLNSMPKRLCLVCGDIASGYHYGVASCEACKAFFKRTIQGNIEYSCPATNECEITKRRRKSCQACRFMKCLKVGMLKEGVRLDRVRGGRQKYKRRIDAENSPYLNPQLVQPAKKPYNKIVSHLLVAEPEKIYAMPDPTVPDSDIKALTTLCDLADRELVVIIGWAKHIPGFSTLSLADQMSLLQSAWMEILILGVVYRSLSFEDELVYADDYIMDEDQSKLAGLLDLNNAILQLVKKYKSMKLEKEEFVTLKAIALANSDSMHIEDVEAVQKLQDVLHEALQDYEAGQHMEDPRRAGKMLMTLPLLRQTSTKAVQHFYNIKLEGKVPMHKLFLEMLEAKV

O=C=NC1CCC(CC2CCC(N=C=O)CC2)CC1 (stereo not drawn)
active: [3] 68.9 µM | [4] 69.6 µM | [8] 164 µM | [10] 69.3 µM | [11] 26.8 µM | [12] 59.2 µM | [13] 37.5 µM | [14] 85.1 µM
inactive: [1] | [2] | [5] | [6] | [7] | [9]

c1ccc2sc(SN(C3CCCCC3)C3CCCCC3)nc2c1
active: [2] 0.698 µM | [12] 0.335 µM | [13] 4.65 µM
not listed: [17] | [18] | [19] | [20]
inactive: all other assays above

Cc1ccccc1C=O
active: [2] 38.2 µM
not listed: [18] | [19] | [20]
inactive: all other assays above

CCCC/C=C\CCCCCCCCCC=O
not listed: [14] | [15] | [17]
inactive: all other assays above

CCCCCCOC(=O)CC
not listed: [15] | [19] | [20]
inactive: all other assays above

CC(=O)Nc1ccccc1O
not listed: [16] | [17] | [18] | [20]
inactive: all other assays above

CC(=O)c1c(C)cc(C(C)(C)C)cc1C
active: [2] 27.1 µM
not listed: [16] | [17] | [18] | [19] | [20]
inactive: all other assays above

COC(=O)Cc1cccc2ccccc12
active: [2] 42.8 µM
not listed: [16] | [18] | [19] | [20]
inactive: all other assays above
